Bioassay records (PubChem)
DT40 TDP1 CPT: qHTS for Inhibitors of human tyrosyl-DNA phosphodiesterase 1 (TDP1): qHTS in cells in presence of CPT; Potency, µM (series often up to 46.2 µM), without a hit: at the highest dose activity change, negative = growth inhibition, most hits filed as inhibitors; 12% of 420,000 active; AID 686979, 2013; chicken DT40 Tdp1-/-;hTDP1 cells + 20 nM CPT, ATP luminescence, 48 h; also: nearly all actives have a fitted effect of over 55% in size
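Chicken DT40 Tdp1-/- cells stably complemented with human TDP1 were seeded at 400 cells/well in medium containing 20 nM camptothecin, exposed to pin-transferred compounds, and grown at 37 °C for at least 48 hr. Viability was read as ATP luminescence.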
KB-3-1 tox: qHTS assay for MDR1-selective chemotherapeutics: Primary screen using the parental adenocarcinoma cell KB-3-1; KB-3-1 viability, CellTiter-Glo ATP luminescence, 72 h; Potency, µM (highest dose often 46.1 µM), most hits filed as cytotoxic; 1.4% of 400,000 active; also: nearly all actives have a fitted effect of over 60% in size
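Parental KB-3-1 viability, qHTS format: 72 h compound exposure, 37 °C; CellTiter-Glo; media-only wells and DMSO plates as controls; concentration-effect fits on corrected data.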
HT1080 IDH1KD tx: qHTS for induction of synthetic lethality in tumor cells producing 2HG: qHTS for the HT-1080-IDH1KD cell line; HT-1080 IDH1 knockdown viability, ATP luminescence, 48 h; Potency, µM (highest dose often 46.1 µM), for inactives: at the highest dose activity, negative = toxicity, actives largely listed as cytotoxic; 2% of 360,000 active; AID 686971, 2013;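 also: 0% = DMSO wells and -100% = cell-free medium wells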
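Knockdown cells (IDH1KD HT-1080) received compounds 2 h after plating at 750 cells/well and were kept 48 h at 37 °C in 5% FBS RPMI. A CellTiter-Glo luminescence read gave % activity for curve fitting.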
KB-V1 cytotox: qHTS assay for MDR1-selective chemotherapeutics: Primary screen using the drug-selected MDR subline cells KB-V1; KB-V1 MDR cells viability, CellTiter-Glo, 72 h; Potency, µM (top dose mostly 46.1 µM), usual class: cytotoxic; 3.4% of 400,000 active; also: nearly all actives have a fitted effect of over 60% in size
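Cells of the MDR subline KB-V1 are plated, dosed with compound at multiple concentrations, and incubated 72 h at 37 degrees C; CellTiter-Glo is then added and luminescence read after 10 min.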
HT1080NT lethal: qHTS for induction of synthetic lethality in tumor cells producing 2HG: qHTS for the HT-1080-NT fibrosarcoma cell line | HT-1080-NT fibrosarcoma viability, CellTiter-Glo ATP luminescence, 48 h | Potency, µM (highest dose often 46.1 µM), for the others: at the highest dose activity, negative = less viability, actives largely listed as cytotoxic | 1.6% of 360,000 active;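 also: NT is the 2HG producing partner of a matched IDH1 knockdown line; 0% = DMSO-treated cells and -100% = media-only wells without cells; nearly all actives have a fitted effect of over 55% in size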
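Compounds were tested in concentration-response format on HT-1080-NT cells for 48 hours at 37 degrees C. Cell viability came from CellTiter-Glo luminescence; curves were classified by r2, response magnitude and activity.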
TDP1 cell noCPT: qHTS for Inhibitors of human tyrosyl-DNA phosphodiesterase 1 (TDP1): qHTS in cells in absence of CPT | 15% of 420,000 active | Potency, µM (highest dose often 46.2 µM), inactives show at the top dose activity change, negative = growth inhibition, hits mostly inhibitors | AID 686978, 2013 | DT40 Tdp1-/- hTDP1 cells, no CPT, ATP luminescence, 48 h; also: nearly all actives have a fitted effect of over 55% in size
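Chicken DT40 Tdp1-/- cells complemented with human TDP1, screened without camptothecin (DMSO vehicle only), 400 cells/well. Compounds pin-transferred, cells incubated at 37 °C for at least 48 hr. Growth read as ATP-dependent luminescence (CellTiter-Glo, 30 min at RT).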
* hit, by the source's call; i = inactive; ? = inconclusive; nt = not tested or not shown. The list is not random: actives were taken first. Their share in the collection is about 19%. Calls follow the shape of the dose curve; as a rule, active = well fitted curve in the direction sought with a large enough effect; inconclusive = small, poorly fitted or top-dose-only effect, or another doubt; inactive = no such curve, though single readings can be large; an effect the other way counts as inactive or inconclusive. Unless noted, % is scaled to controls: 0 for no effect and ±100 for the full control effect; potency is read from the fitted curve at half-maximal effect.

SMILES	DT40 TDP1 CPT	KB-3-1 tox	HT1080 IDH1KD tx	KB-V1 cytotox	HT1080NT lethal	TDP1 cell noCPT
Cc1c(O)ccc(/C(Cc2ccc3ccccc3n2)=N\O)c1O	21µM*	16µM*	-3%	?	-2%	21µM*
CC(C)=CCC/C(C)=C/CNC(=O)C[C@H]1C[C@H](C(=O)N2CCOCC2)[C@@]2(CCC3CCCC3)c3[nH]c4cc(CCC(=O)N(C)C)ccc4c3CCN2C1=O	5.8µM*	i	0%	i	-3%	6.5µM*
CN(CCOc1ccc(C[C@H](Nc2ccccc2C(=O)c2ccccc2)C(=O)O)cc1)c1ccccn1	1%	nt	nt	nt	nt	-6%
Fc1ccc(-c2nc(Nc3cccc(C(F)(F)F)c3)nc3c2COc2ccccc2-3)cc1	?	i	nt	i	nt	?
C=CCC[C@H](Cc1ccc(F)cc1)C(=O)OC[C@H](Cc1c[nH]c2ccccc12)NC(=O)[C@@H](CC=C)CC(=O)N[C@@H](CO)Cc1ccccc1	5.8µM*	?	?	i	?	16µM*
CCc1ccc(-c2nn(CC(=O)Nc3ccccc3C)c3c2cnc2ccc(C)cc23)cc1	-1%	i	nt	?	nt	14%
Clc1cccc(CNc2ncnc3nc[nH]c23)c1	?	i	nt	i	nt	?
Cc1ccc(N(C)S(=O)(=O)c2nnc(NC(=O)C3CCCCC3)s2)cc1	4%	nt	nt	nt	nt	-11%
Cc1ccc(S(=O)(=O)c2ncccc2[N+](=O)[O-])cc1	1.2µM*	?	23µM*	?	9.2µM*	0.65µM*
CCOc1ccc(CCNC(=O)CCSCc2cccc(Cl)c2)cc1OCC	?	nt	nt	nt	nt	21µM*
CCOc1cc(/C=N/NC(=O)c2ccc(NC(=O)C3CC3)cc2)ccc1O	?	i	-4%	i	-8%	-18%
COc1ccc(OC)c(NC(=O)C2CCCN(S(=O)(=O)c3ccc4[nH]c(=O)ccc4c3)C2)c1 (configuration not stated)	?	nt	nt	nt	nt	23µM*
Cc1ccc(-c2nc(N3CCOCC3)sc2C(=O)N2CCCCC2)cc1	-3%	i	17%	18µM*	0%	?
COC(=O)[C@]1(Sc2ccc(OC)cc2)CC(=O)N[C@@H]1c1ccccc1	?	i	-1%	i	7%	18µM*
Fc1ccc(-c2nc3ccc(Cl)cn3c2Cc2cccc(Cl)c2)cc1	-3%	i	?	i	?	?
O=C(NCCCOc1cccc(CN2CCCCC2)c1)c1ccc(Cl)c(Cl)c1	18µM*	i	23µM*	i	21µM*	13µM*
COc1ccc(S(=O)(=O)N2CCCCC2)cc1NC(=O)CCCOc1ccc(C)cc1	?	nt	-3%	nt	0%	?
CCN1C(=O)[C@H]2[C@@H](c3ccc(C)cc3)N[C@]3(CCCN(Cc4ccc(F)cc4)C3=O)[C@H]2C1=O	?	i	1%	i	0%	?
